Here are results for 10 compounds from PubChem BioAssay (Tox21).

Test [1] deals with Thyrotropin-releasing hormone receptor (Homo sapiens) (UniProt P34981). As to the kind of experiment: qHTS assay to identify small molecule agonists of the thyrotropin-releasing hormone receptor (TRHR) signaling pathway (AID 1346891; calls by dose curve;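 also: HEK293 cells expressing TRHR with calcium dye readout; series mostly up to about 58 µM; % is scaled to controls: 0 for no effect and ±100 for the full control effect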). Put shortly: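 HEK293/TRHR cells, 1500 per well, 18 h 37 °C; Ca dye 2 h 37 °C; pin-tool compound addition (agonist mode); kinetic fluorescence 3 min, 1 s reads; 15 concentrations, triplicate.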
Thyrotropin-releasing hormone receptor (Homo sapiens), sequence (P34981 whole entry, looked up): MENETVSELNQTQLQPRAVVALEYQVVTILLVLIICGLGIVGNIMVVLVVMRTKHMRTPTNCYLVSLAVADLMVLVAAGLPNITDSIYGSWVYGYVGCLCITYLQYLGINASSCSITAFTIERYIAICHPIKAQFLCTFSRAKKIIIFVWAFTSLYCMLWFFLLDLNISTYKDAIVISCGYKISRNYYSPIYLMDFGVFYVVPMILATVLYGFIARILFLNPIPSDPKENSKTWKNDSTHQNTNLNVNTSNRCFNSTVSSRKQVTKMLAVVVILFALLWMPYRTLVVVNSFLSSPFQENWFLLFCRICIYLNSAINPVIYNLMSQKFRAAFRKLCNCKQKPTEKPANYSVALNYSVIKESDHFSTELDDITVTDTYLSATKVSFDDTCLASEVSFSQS

The nature of test [2]: Human pregnane X receptor (PXR) small molecule agonists, qHTS cell viability counter screen (AID 1346977). Also: nearly all actives have a fitted effect of over 50% in size. Also: potency is read from the fitted curve at half-maximal effect. Put shortly:
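Fluorescence read-out (CellTiter-Fluor) of viability in PXR-Luc HepG2 cells, multiplexed with the luciferase agonist read. Compounds in DMSO added after 5hr plating; 24hr total exposure at 37C, 5% CO2.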

A short description of test [3]: Caspase-3/7 induction in HepG2 cells by small molecules, qHTS assay (AID 1346978). Also: % is scaled to controls: 0 for no effect and ±100 for the full control effect; nearly all actives have a fitted effect of over 15% in size. Put shortly:
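Caspase-3/7 induction was measured by Caspase-Glo 3/7 luminescence (30 min, room temperature) after a 17 hr compound exposure of wild-type HepG2 cells seeded at 2,000 per well and pre-incubated 5 hr.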

Test [4] is described as follows: Caspase-3/7 induction in CHO-K1 cells by small molecules, qHTS cell viability counter screen (AID 1346979). Also: nearly all actives have a fitted effect of over 35% in size. Also: potency is read from the fitted curve at half-maximal effect. Put shortly: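 CHO-K1 wt, 1,500 cells/well; 5hr pre-incubation 37C/5% CO2; compound pin transfer (DMSO); 16hr exposure; CellTiter-Fluor added, 1hr, fluorescence read.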
Test [5] in a line: Caspase-3/7 induction in CHO-K1 cells by small molecules, qHTS assay (AID 1346980). Also: % is scaled to controls: 0 for no effect and ±100 for the full control effect; nearly all actives have a fitted effect of over 15% in size. The procedure, abridged:
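Luminescent Caspase-Glo 3/7 read (30min, room temperature) quantified apoptosis induction. Cells were wild-type CHO-K1, treated with compound for 17hr at 37 C and 5% CO2.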

For test [6], the target named is Nuclear receptor subfamily 1 group I member 2 (Homo sapiens) (UniProt O75469). Nature of the test: Human pregnane X receptor (PXR) small molecule agonists, qHTS assay (AID 1346982). Also: nearly all actives have a fitted effect of over 35% in size. Also: potency is read from the fitted curve at half-maximal effect. As to activation: % is scaled to controls: 0 for no effect and ±100 for the full control effect. The procedure, abridged:
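Cells: HepG2 stably carrying PXR-Luc. Medium held 5% charcoal-stripped FBS. Compounds in DMSO added after 5 hr plating, incubated 24 hr, then luminescence quantified with ONE-Glo.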

Test [7] has as its target Cytochrome P450 2D6 (Homo sapiens) (UniProt P10635). Nature of the test: Cytochrome P450 Family 2 Subfamily D Member 6 (CYP2D6) small molecule antagonists: luciferase reporter qHTS assay (AID 1671196). Also: nearly all actives have a fitted effect of over 50% in size. Also: potency is read from the fitted curve at half-maximal effect. The procedure, abridged: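 Enzyme and proluciferin substrate were first combined with test chemical for 10 min at room temperature. Adding NADPH regeneration solution started a 1 h reaction, stopped with luciferin detection reagent and read by luminescence 20 min later.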

Test [8] deals with Cytochrome P450 2C19 (Homo sapiens) (UniProt P33261). As to the kind of experiment: Cytochrome P450 Family 2 Subfamily C Member 19 (CYP2C19) small molecule antagonists: luciferase reporter qHTS assay (AID 1671197). Also: nearly all actives have a fitted effect of over 65% in size. Also: potency is read from the fitted curve at half-maximal effect. Put shortly:
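Relative luminescence units recorded 20 min after the detection reagent stopped a 1 h, 37C CYP2C19 reaction on proluciferin substrate, which was started by NADPH regeneration following 10 min room-temperature compound preincubation; ketoconazole positive control.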

In test [9] the target is Cytochrome P450 2C9 (Homo sapiens) (UniProt P11712). As to the kind of experiment: Cytochrome P450 Family 2 Subfamily C Member 9 (CYP2C9) small molecule antagonists: luciferase reporter qHTS assay (AID 1671198). Also: nearly all actives have a fitted effect of over 50% in size. Also: potency is read from the fitted curve at half-maximal effect. Put shortly:
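Enzyme-substrate mix preincubated with compound 10 min at room temperature; reaction started with NADPH regeneration solution, 1 h 37C. Luminescent luciferin product read after 20 min detection reagent.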

Test [10] concerns the target Cytochrome P450 1A2 (Homo sapiens) (UniProt P05177). As to the kind of experiment: Cytochrome P450 Family 1 Subfamily A Member 2 (CYP1A2) small molecule antagonists: luciferase reporter qHTS assay (AID 1671199). Also: nearly all actives have a fitted effect of over 50% in size. Also: potency is read from the fitted curve at half-maximal effect. The procedure, abridged:
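Compounds were incubated with CYP1A2 and a luminogenic proluciferin substrate for 10 min at room temperature before the reaction was started with NADPH regeneration solution. After 1 h, detection reagent was added and light output, proportional to CYP activity, was recorded.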

Test [11] concerns the target Voltage-gated inwardly rectifying potassium channel KCNH2 (Homo sapiens) (UniProt Q12809). Nature of the test: Human Ether-a-go-go-Related Gene (hERG) channel small molecule antagonists: fluorescence cell-based qHTS assay (AID 1671200). Put shortly:
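Read-out: thallium influx as a surrogate for potassium, tracked as fluorescence (480 nm ex/540 nm em) every second for 2 min after Stimulus Buffer addition in dye-loaded hERG-U2OS cells.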

In test [12] the target is Cytochrome P450 3A4 (Homo sapiens) (UniProt P08684). As to the kind of experiment: Cytochrome P450 Family 3 Subfamily A Member 4 (CYP3A4) small molecule antagonists: luciferase reporter qHTS assay (AID 1671201). Also: nearly all actives have a fitted effect of over 50% in size. Also: potency is read from the fitted curve at half-maximal effect. Put shortly: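 Luminescent readout (RLU) proportional to CYP3A4 activity, from luciferin generated off a proluciferin substrate. Enzyme–substrate mix plus compound 10 min at room temp, NADPH regeneration 1 h, detection reagent 20 min.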
Cytochrome P450 3A4 (Homo sapiens), sequence (P08684 whole entry, looked up): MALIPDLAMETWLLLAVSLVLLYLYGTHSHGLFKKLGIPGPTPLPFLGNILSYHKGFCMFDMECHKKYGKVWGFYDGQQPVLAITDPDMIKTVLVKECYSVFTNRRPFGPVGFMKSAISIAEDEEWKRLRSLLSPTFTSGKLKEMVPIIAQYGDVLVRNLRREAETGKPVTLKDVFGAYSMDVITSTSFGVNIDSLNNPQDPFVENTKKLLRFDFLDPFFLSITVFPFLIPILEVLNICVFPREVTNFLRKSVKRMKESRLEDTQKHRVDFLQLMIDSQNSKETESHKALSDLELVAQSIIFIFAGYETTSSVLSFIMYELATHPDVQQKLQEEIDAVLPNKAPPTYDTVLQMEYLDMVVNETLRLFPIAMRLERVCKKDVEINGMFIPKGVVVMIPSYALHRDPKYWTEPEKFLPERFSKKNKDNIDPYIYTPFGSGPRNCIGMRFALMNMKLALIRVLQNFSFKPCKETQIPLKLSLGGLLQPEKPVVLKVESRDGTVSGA

The target of test [13] is Nuclear receptor subfamily 1 group I member 2 (Rattus norvegicus) (UniProt Q9R1A7). As to the kind of experiment: Rat pregnane X receptor (rPXR) activation by small molecules, qHTS assay (AID 1346983). Also: % is scaled to controls: 0 for no effect and ±100 for the full control effect; nearly all actives have a fitted effect of over 20% in size. The settings on record: rPXR luciferase reporter cells, One-Glo luminescence, 24 h; max activation: stronger effect = higher value. The procedure, abridged: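 Luminescent readout (One-Glo luciferase, 30 min room temperature) followed 24 hr compound treatment at 37 C of rPXR cells plated 2,000 per well and preincubated 5hr; qHTS format with compounds delivered in DMSO.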
Nuclear receptor subfamily 1 group I member 2 (Rattus norvegicus), sequence (Q9R1A7 whole entry, looked up): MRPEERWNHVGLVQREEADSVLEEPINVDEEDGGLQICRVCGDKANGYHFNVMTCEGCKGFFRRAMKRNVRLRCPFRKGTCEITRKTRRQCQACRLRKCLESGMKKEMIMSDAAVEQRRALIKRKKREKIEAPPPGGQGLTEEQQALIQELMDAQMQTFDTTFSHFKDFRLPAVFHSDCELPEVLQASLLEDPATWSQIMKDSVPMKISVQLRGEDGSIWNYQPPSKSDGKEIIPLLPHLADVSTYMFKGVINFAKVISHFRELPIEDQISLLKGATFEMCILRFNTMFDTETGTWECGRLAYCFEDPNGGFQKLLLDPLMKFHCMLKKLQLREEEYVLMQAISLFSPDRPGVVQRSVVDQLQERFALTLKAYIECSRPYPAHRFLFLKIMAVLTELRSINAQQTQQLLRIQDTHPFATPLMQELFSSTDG

For test [14], the target named is Nuclear receptor subfamily 1 group I member 2 (Homo sapiens) (UniProt O75469). Nature of the test: CYP3A4 induction through human pregnane X receptor (PXR) by small molecules, qHTS assay (AID 1346984). Also: % is scaled to controls: 0 for no effect and ±100 for the full control effect; nearly all actives have a fitted effect of over 40% in size. The procedure, abridged:
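Quantitative HTS in DPX-2 cells, i.e. HepG2 transfected with PXR response element and CYP3A4-promoter luciferase. Compounds in DMSO incubated 24hr at 37C; then P450-Glo CYP3A4 substrate, 3uM final, 3hr; One-Glo luminescence.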

For test [15] the target is unchanged. As to the kind of experiment: Human pregnane X receptor (PXR) activation by small molecules, qHTS assay (AID 1346985). Also: potency is read from the fitted curve at half-maximal effect; nearly all actives have a fitted effect of over 40% in size. The procedure, abridged:
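DPX-2 cells (HepG2 co-transfected with a PXR response element and a CYP3A4-promoter luciferase construct) were seeded at 2,000 per well, rested 5 hr at 37C, then exposed to DMSO-dissolved compounds for 24 hr. Activation was read as luciferase luminescence.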

Test [16] is described as follows: Caspase-3/7 induction in HepG2 cells by small molecules, qHTS cell viability counter screen (AID 1346981). Also: series mostly up to about 92 µM; % is scaled to controls: 0 for no effect and ±100 for the full control effect; nearly all actives have a fitted effect of over 30% in size. The procedure, abridged: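 Cell viability is measured as a cytotoxicity counter screen alongside the Caspase-Glo 3/7 readout in identical wells. Wild-type HepG2 cells are treated with test compounds for 16 hr at 37 C before CellTiter-Fluor addition and a 1-hr incubation.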

A number with no mark means an inactive call. Inconclusive results are not listed. The source made the active and inactive calls. Unless noted, calls follow the shape of the dose curve; as a rule, active = well fitted curve in the direction sought with a large enough effect in the repeat runs; inconclusive = weak or mixed curves; inactive = no such curve, though single readings can be large; an effect the other way counts as inactive or inconclusive.

Voltage-gated inwardly rectifying potassium channel KCNH2 (Homo sapiens), sequence (Q12809 whole entry, looked up): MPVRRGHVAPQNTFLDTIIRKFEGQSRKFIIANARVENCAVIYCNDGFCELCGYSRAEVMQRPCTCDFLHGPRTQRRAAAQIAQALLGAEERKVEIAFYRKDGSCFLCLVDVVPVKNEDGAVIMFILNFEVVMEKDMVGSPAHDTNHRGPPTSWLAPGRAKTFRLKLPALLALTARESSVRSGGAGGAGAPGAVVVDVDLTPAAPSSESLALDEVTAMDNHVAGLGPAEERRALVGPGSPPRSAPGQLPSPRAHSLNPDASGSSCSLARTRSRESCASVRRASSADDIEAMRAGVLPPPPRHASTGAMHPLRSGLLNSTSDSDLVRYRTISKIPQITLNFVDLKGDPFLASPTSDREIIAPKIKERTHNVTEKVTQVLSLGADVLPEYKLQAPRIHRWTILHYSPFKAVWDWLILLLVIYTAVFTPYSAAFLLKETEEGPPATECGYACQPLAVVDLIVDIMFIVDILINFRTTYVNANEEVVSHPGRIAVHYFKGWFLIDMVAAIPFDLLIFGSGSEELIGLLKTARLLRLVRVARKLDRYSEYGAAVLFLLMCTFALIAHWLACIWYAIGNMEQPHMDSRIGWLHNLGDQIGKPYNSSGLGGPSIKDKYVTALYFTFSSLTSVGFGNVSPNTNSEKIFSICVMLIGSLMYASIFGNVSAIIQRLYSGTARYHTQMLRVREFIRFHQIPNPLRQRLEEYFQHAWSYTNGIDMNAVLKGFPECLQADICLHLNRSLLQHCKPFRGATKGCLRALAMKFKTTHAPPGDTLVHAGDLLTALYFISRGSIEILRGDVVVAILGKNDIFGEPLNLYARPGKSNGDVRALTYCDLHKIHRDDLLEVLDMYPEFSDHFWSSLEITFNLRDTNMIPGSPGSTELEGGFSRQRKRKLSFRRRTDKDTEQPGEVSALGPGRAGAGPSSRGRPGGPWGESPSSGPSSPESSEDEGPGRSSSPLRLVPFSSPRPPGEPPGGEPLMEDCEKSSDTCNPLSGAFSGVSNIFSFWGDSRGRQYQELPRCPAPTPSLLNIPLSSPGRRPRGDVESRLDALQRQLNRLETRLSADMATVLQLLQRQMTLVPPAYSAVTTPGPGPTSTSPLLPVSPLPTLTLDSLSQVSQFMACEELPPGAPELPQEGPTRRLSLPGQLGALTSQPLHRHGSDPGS
Cytochrome P450 2C9 (Homo sapiens), sequence (P11712 whole entry, looked up): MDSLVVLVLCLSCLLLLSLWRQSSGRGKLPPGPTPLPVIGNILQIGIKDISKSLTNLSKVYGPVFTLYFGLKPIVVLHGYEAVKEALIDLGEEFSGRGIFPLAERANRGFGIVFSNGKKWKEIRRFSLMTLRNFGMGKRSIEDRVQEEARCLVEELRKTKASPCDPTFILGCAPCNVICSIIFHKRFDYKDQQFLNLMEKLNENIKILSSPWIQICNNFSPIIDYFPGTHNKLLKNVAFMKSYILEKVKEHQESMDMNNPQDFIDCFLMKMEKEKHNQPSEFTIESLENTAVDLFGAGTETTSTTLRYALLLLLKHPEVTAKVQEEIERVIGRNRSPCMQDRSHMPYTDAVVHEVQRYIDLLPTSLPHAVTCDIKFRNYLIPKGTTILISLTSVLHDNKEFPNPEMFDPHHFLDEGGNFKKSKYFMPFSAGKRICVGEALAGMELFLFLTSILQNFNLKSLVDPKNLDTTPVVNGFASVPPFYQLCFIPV
Nuclear receptor subfamily 1 group I member 2 (Homo sapiens), sequence (O75469 whole entry, looked up): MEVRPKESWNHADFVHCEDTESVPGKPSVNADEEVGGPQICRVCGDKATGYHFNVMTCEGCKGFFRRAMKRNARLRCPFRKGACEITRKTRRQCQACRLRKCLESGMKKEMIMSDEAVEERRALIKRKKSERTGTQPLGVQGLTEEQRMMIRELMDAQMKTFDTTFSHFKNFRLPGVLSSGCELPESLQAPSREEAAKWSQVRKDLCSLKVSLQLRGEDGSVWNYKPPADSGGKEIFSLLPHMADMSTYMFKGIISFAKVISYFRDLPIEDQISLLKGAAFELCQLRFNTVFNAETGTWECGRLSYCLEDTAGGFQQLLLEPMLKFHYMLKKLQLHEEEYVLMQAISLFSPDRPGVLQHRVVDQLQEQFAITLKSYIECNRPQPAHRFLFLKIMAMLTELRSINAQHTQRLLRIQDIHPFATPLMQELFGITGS
Cytochrome P450 2C19 (Homo sapiens), sequence (P33261 whole entry, looked up): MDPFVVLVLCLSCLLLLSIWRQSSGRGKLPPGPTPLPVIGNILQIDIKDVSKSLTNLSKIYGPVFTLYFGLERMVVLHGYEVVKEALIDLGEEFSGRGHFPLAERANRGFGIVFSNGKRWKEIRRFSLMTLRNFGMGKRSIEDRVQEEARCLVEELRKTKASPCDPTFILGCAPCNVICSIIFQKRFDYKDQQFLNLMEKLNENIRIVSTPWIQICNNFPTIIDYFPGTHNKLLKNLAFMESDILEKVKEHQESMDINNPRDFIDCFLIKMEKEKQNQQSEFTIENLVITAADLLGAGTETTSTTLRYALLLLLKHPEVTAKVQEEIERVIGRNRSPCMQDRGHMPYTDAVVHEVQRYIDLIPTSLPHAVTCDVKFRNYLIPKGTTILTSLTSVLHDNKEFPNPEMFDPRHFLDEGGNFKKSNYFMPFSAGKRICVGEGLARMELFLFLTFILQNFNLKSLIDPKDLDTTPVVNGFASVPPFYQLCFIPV
Cytochrome P450 2D6 (Homo sapiens), sequence (P10635 whole entry, looked up): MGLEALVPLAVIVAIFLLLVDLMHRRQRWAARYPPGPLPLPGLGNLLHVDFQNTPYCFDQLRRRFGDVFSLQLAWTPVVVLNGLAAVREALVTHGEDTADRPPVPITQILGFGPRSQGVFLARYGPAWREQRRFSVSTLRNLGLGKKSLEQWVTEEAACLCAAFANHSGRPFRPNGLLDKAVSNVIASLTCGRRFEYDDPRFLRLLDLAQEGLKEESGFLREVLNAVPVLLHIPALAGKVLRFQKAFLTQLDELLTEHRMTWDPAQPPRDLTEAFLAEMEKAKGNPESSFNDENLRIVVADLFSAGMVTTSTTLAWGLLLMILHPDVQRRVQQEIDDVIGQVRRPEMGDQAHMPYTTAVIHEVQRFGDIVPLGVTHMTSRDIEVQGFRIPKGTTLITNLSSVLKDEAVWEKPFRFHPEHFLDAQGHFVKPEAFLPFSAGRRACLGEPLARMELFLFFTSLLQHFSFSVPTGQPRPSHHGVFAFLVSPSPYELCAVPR
Cytochrome P450 1A2 (Homo sapiens), sequence (P05177 whole entry, looked up): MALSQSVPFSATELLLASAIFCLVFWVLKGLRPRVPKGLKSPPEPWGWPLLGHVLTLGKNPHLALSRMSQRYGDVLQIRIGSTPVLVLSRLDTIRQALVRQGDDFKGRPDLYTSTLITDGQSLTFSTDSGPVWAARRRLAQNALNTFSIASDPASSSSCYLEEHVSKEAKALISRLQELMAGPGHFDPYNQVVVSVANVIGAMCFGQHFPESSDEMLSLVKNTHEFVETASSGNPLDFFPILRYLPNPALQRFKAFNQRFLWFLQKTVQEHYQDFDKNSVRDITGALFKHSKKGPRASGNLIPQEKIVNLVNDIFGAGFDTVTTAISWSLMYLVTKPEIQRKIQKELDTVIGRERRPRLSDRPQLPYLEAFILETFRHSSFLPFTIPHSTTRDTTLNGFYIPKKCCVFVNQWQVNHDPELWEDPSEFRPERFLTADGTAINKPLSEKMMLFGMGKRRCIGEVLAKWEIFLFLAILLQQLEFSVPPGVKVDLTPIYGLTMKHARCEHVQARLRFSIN

As for `COc1ccccc1N=Nc1c(S(=O)(=O)O)cc2cc(S(=O)(=O)O)cc(NC(C)=O)c2c1O`, the Potency result in test [1], in [3], in test [6] and in [11] was “inactive” throughout. For the same compound, the Potency was 22.9 µM (active) in test [2]; 25.7 µM (active) in test [4]; 33.5 µM (active) in test [7]; 29.8 µM (active) in test [8]; 33.5 µM (active) in test [9]; 33.5 µM (active) in test [10]. In addition, in test [12], the Potency is 33.5 µM (active). For the same compound, the result in [5] was inactive.

`O=C(O)c1cccc(O)c1`: the Potency entry in test [1], in test [2], in test [3], in test [4], in test [6] and in [7] was “inactive” each time. In addition, the Potency entry in test [11] and in test [12] was “inactive” in each case. Moreover, in [5], the outcome was inactive.

On to `N#C/C(=C1\SCC(c2ccccc2Cl)S1)n1ccnc1` (configuration not stated), for which the Potency result in test [1], in test [2], in test [3], in [4], in [14] and in test [11] was “inactive” in each case. In [5], the compound was called inactive. Besides, the Potency in test [6] is 26.6 µM (active); in [15], 14.1 µM (active); in [7], 2.19 µM (active); in test [8] it was 0.0776 µM (active); in [9] it was 2.45 µM (active); in test [10] it was 0.871 µM (active). For the same compound, the max activation in [13] was -0.365%.

Turning to `CCC(C)=O`, the Potency entry in test [1], in [2], in [3], in [4], in test [6] and in test [7] was “inactive” each time. In addition, the Potency entry in [8], in [9], in [11] and in test [12] was “inactive” each time. The call in test [5] was inactive.

In the case of `CCCCCCCCCCOS(=O)(=O)O`, the Potency result in test [1], in test [2], in [3], in test [4], in [16] and in test [10] was “inactive” each time. Moreover, the Potency result in [11] was “inactive”. For the same compound, the outcome in [5] was inactive. For the same compound, the Potency in [9] is 44.6 µM (active).

For the compound `COc1cc2c(N3CCN(C(=O)Nc4ccc(OC(C)C)cc4)CC3)ncnc2cc1OCCCN1CCCCC1`, the Potency entry in test [1], in test [3], in [6], in [9], in test [10] and in test [12] was “inactive” each time. In addition, the Potency in [2] is 23.7 µM (active); in test [4] it was 23.7 µM (active); in test [7] it was 15.5 µM (active). Also, in test [5], the call was inactive.

On to `CCOC(=O)/C=C/C(=O)O`, for which the Potency result in test [1], in test [2], in test [3], in [4], in [16] and in test [6] was “inactive” throughout. The Potency result in test [8], in test [9], in test [10], in [11] and in test [12] was “inactive” each time. Moreover, the result in test [5] was inactive.

As to `Cc1ccnc2ccccc12`, the Potency result in [1], in test [2], in test [3], in [4], in test [16] and in [6] was “inactive” each time. Also, the Potency result in test [9], in test [11] and in test [12] was “inactive” in each case. In test [5], the call was inactive.

Consider `O=C(CS)OCCOC(=O)CS`, for which the Potency result in [1], in test [2], in test [3], in test [4], in [6] and in test [7] was “inactive” each time. Moreover, the Potency result in [8] and in [11] was “inactive” in each case. The compound was classed as inactive in test [5]. In addition, in test [10], the Potency is 39.9 µM (active).

Take `CCCCCCCCCCCC[N+](C)(C)CC(=O)[O-]`: the Potency entry in [1], in test [2], in [3], in test [4], in test [6] and in test [9] was “inactive” in each case. Besides, the Potency entry in test [11] and in [12] was “inactive” each time. Moreover, the outcome in test [5] was inactive. Also, the Potency in test [10] is 35.6 µM (active).
